Data reported in PubChem BioAssay (NCI).
This is part of a sample that, as a whole, favours compounds with a hit. Of some 83,000 tested, about 20% had one in any assay.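 Negative percent growth values reflect cell death: -40 means 40% of the cells present at the start died, and -100 means all died.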 A number with no mark means an inactive call. Activity calls are given as the source filed them. How the source made its calls: active means growth percent below 10; inactive means the rest.

Key:
Experiment in all cases: NCI-60 one-dose screen, 48 h (100 = growth as untreated, 0 = no growth, -100 = all killed)
Conditions in all cases: 10 µM unless noted
NCI-H23 lung = system: NCI-H23 lung
NCI-H226 lung = system: NCI-H226 lung
NCI-H322M lung = system: NCI-H322M lung
HOP-62 NSCLC = system: HOP-62 NSCLC
NCI-H460 lung = system: NCI-H460 lung
HOP-92 NSCLC = system: HOP-92 NSCLC
A549/ATCC NSCLC = system: A549/ATCC NSCLC
786-0 renal = system: 786-0 renal
COLO 205 colon = system: COLO 205 colon
DU-145 prostate = system: DU-145 prostate
K-562 leukemia = system: K-562 leukemia
MALME-3M melanoma = system: MALME-3M melanoma
MDA-MB-231 breast = system: MDA-MB-231 breast
RXF 393 renal = system: RXF 393 renal
SF-268 CNS = system: SF-268 CNS
SF-295 CNS = system: SF-295 CNS
SF-539 CNS = system: SF-539 CNS
UACC-257 melanoma = system: UACC-257 melanoma
NCI-H522 lung = system: NCI-H522 lung
M14 melanoma = system: M14 melanoma

SMILES	growth (NCI-H23 lung)	growth (NCI-H226 lung)	growth (NCI-H322M lung)	growth (HOP-62 NSCLC)	growth (NCI-H460 lung)	growth (HOP-92 NSCLC)	growth (A549/ATCC NSCLC)	growth (786-0 renal)	growth (COLO 205 colon)	growth (DU-145 prostate)	growth (K-562 leukemia)	growth (MALME-3M melanoma)	growth (MDA-MB-231 breast)	growth (RXF 393 renal)	growth (SF-268 CNS)	growth (SF-295 CNS)	growth (SF-539 CNS)	growth (UACC-257 melanoma)	growth (NCI-H522 lung)	growth (M14 melanoma)
O=C(/C=C/c1cc(CN2CCOCC2)c(O)c2ncccc12)c1cc(CN2CCOCC2)c(O)c2ncccc12	30.5%	34.6%	45.5%	16%	9.34% (active)	-4.72% (active)	2.72% (active)	24.6%	30.2%	26.9%	10.4%	38.9%	30.6%	35.3%	30.2%	14.7%	15%	-6.41% (active)	–	–
CCNC(=O)Oc1ccc(/C(=C(\C)c2ccc(Cl)cc2)c2ccc(OCCN3CCCCC3)cc2)cc1	65.1%	78.2%	75.2%	58.7%	22.3%	68.8%	46.1%	41.9%	-60.9% (active)	72.8%	–	-8.7% (active)	51.8%	49.1%	55%	42.7%	47.8%	-33.9% (active)	80%	-46.5% (active)
CC(=O)OCCC/C(=C/c1cc2ccccc2c2ccccc12)[N+](=O)[O-]	-76.5% (active)	-51.6% (active)	58.2%	-61.3% (active)	-18.5% (active)	-76% (active)	-94.6% (active)	-89.5% (active)	-85.9% (active)	-100% (active)	–	-71% (active)	-54.3% (active)	–	-89.6% (active)	7.66% (active)	-100% (active)	–	-59.9% (active)	-69.9% (active)
NC(CSC(c1ccccc1)(c1ccccc1)c1ccc(Cl)cc1)C(=O)O (stereo unspecified)	8.79% (active)	47.2%	36.5%	27.5%	7.15% (active)	-15.9% (active)	-9.59% (active)	25.6%	-13% (active)	-49.7% (active)	–	22.6%	-32.8% (active)	–	16.2%	13.8%	-12.3% (active)	–	5.69% (active)	-24.2% (active)
CC(=O)Oc1ccc(Cl)cc1CN(C(C)=O)C1CCCCC1	116%	96.3%	101%	102%	114%	83.4%	106%	90%	104%	125%	–	111%	105%	101%	100%	–	111%	81.3%	88.2%	109%
O=C1C=CC(=O)N1c1ccc2c(c1)Cc1cc(F)ccc1-2	101%	99.3%	93%	93.8%	111%	83.4%	97.9%	112%	94%	112%	–	94.4%	92.3%	92.2%	99.7%	–	101%	64.7%	91.1%	107%
Cc1cc(N2CCSCC2)nc(NC2CCCC(Nc3ccnc4cc(Cl)ccc34)C2)n1 (stereo unspecified)	35.1%	18.2%	-28.8% (active)	-46.2% (active)	-11.2% (active)	-66.1% (active)	7.52% (active)	-91.6% (active)	-74.8% (active)	19.7%	–	-86.1% (active)	-75.7% (active)	-73.7% (active)	-39.9% (active)	-78.6% (active)	-93.1% (active)	-79.3% (active)	-52.5% (active)	-88.5% (active)
COc1cc2nnc3c4cccnc4[nH]c3c2cc1OC	89.6%	40.5%	110%	96.9%	25.6%	-40.8% (active)	47.2%	7.43% (active)	50.2%	37.6%	–	-3.59% (active)	45.9%	–	19.4%	67.4%	54.9%	-33.4% (active)	-75.7% (active)	81.2%
COc1cc2c(cc1O)CC[C@@H]1[C@@H]2CC[C@]2(C)[C@@H](OCCCN(C)C)CC[C@@H]12	-30% (active)	9.47% (active)	-22.3% (active)	-57.8% (active)	-61.4% (active)	-18.2% (active)	-33.7% (active)	-83.8% (active)	-71% (active)	-10.3% (active)	–	-76.1% (active)	-70.2% (active)	-88.3% (active)	-24.3% (active)	-79.8% (active)	-85% (active)	-77.4% (active)	-90.8% (active)	-78.8% (active)
CN1CCN(c2nc(NCCCNc3ccnc4cc(Cl)ccc34)c3ccccc3n2)CC1	72.5%	70%	64.3%	49%	28.5%	68.4%	29.2%	74.6%	-6.18% (active)	59.8%	–	-66.3% (active)	-8.42% (active)	43.3%	66.2%	62.5%	-71% (active)	17.7%	20.2%	-85.6% (active)
Cc1ccc(C(SCC(N)C(=O)O)(c2ccccc2)c2ccc(C)cc2)cc1 (stereo unspecified)	12.6%	56.3%	29.4%	31.9%	9.22% (active)	-10.1% (active)	-2.96% (active)	25.1%	-3.13% (active)	-43.8% (active)	–	19.8%	-12.7% (active)	–	20.5%	14.7%	-5.21% (active)	–	-19% (active)	-34.4% (active)
COc1ccc(-c2cc(-c3ccc(Nc4ccnc5cc(Cl)ccc45)cc3)nc(N3CCOCC3)n2)cc1	68%	69.4%	87%	81.6%	13.3%	67.2%	12.3%	69.6%	44.7%	21.7%	–	-39.1% (active)	52.4%	34.9%	72.1%	94.6%	-41.1% (active)	79%	48%	12.9%
CC(C)CC1C(=O)N2CCC[C@H]2C2(O)O[C@](NC(=O)C3C=C4c5cccc6[nH]c(Br)c(c56)C[C@H]4N(C)C3)(C(C)C)C(=O)N12 (stereo partly specified)	71.1%	59.5%	71.8%	82.7%	57.2%	66.1%	37.9%	–	47.9%	83.6%	34.5%	74.7%	46.3%	36.8%	55.8%	–	73.6%	51%	53.5%	66.3%
CSc1ccc(-c2ccccc(=O)c2O)cc1	21.9%	16.1%	19.5%	3.95% (active)	2.89% (active)	49.5%	11.5%	8.4% (active)	22.6%	21%	–	15.6%	36.8%	39.3%	11.5%	19.4%	4.03% (active)	-4.11% (active)	24.1%	-6.35% (active)
NC(N)=N/N=C(/c1ccccc1)c1ccc(F)cc1	3.78% (active)	8.06% (active)	39.3%	19.7%	6.84% (active)	-16.9% (active)	-15.1% (active)	18.6%	-47% (active)	-19.7% (active)	–	36.5%	-18.9% (active)	–	14.2%	3.89% (active)	-33.5% (active)	–	-44.8% (active)	-3.19% (active)
CC(C)(C)CC(C)(C)c1ccc(OCCOCC[N+](C)(C)Cc2ccccc2)cc1	2.23% (active)	31.6%	47.7%	-56.7% (active)	1.33% (active)	-58.7% (active)	25.5%	–	-86.5% (active)	39.4%	-35.4% (active)	-16.4% (active)	-88.2% (active)	0.0752% (active)	-54.1% (active)	41.8%	-64.9% (active)	-90.8% (active)	-44.9% (active)	-27.5% (active)
